Results on 14 sequences are retold here after article PMC8384837, “Expanding the binding specificity for RNA recognition by a PUF domain”.

Test in all cases: yeast three-hybrid, YBZ-1, SC-Leu-His + 0.5 mM 3-AT, 4 days
Holding throughout (settings): tags: N-Gal4 AD-HA kept; label: inside an RPR1-promoter hybrid RNA with tandem MS2 sites; ssRNA

The target of one experiment is PUM1 PUF domain R8-RWP (Homo sapiens, UniProt Q14671 828-1176, N1122R;Y1123W;Q1126P). An outline of the steps:
(§1)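 Repeat regions from input (SC-Leu) and selection (SC-Leu-His + 0.5 mM 3-AT) plates were PCR-amplified and Illumina-sequenced after four days of growth. The cells were strain YBZ-1 with a LexA–MS2 coat fusion and a HIS3 reporter, co-expressing Pumilio-1 PUF domain libraries and matching RNA elements from a centromeric plasmid. The interaction score is the log change in variant frequency from input to selection, taken in log2 with a pseudocount of 1 for absent variants.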

In another experiment the target is PUM1 PUF domain R8-PYL (Homo sapiens, UniProt Q14671 828-1176, N1122P;Q1126L). A digest of the protocol: as §1
Another experiment deals with PUM1 PUF domain R8-RYN (Homo sapiens, UniProt Q14671 828-1176, N1122R;Q1126N). An outline of the steps:
as §1

The target of a further experiment is PUM1 PUF domain R8-LFG (Homo sapiens, UniProt Q14671 828-1176, N1122L;Y1123F;Q1126G). An outline of the steps: as §1
The next experiment addresses PUM1 PUF domain R4-GSQ (Homo sapiens, UniProt Q14671 828-1176, N971G;H972S). An outline of the steps: as §1
The next experiment has as its target PUM1 PUF domain R4-VFP (Homo sapiens, UniProt Q14671 828-1176, N971V;H972F;Q975P). A digest of the protocol:
as §1

Another experiment deals with PUM1 PUF domain R4-WFG (Homo sapiens, UniProt Q14671 828-1176, N971W;H972F;Q975G). A digest of the protocol:
as §1

In another experiment the target is PUM1 PUF domain R5-RAV (Homo sapiens, UniProt Q14671 828-1176, C1007R;R1008A;Q1011V). A digest of the protocol: as §1
In the next experiment the target is PUM1 PUF domain R5-KQC (Homo sapiens, UniProt Q14671 828-1176, C1007K;R1008Q;Q1011C). A digest of the protocol:
as §1

The target in a further experiment is PUM1 PUF domain R1-RGC (Homo sapiens, UniProt Q14671 828-1176, S863R;R864G;Q867C). An outline of the steps: as §1
Another experiment concerns the target PUM1 PUF domain R3-ART (Homo sapiens, UniProt Q14671 828-1176, C935A;Q939T). A digest of the protocol: as §1
The target of a further experiment is PUM1 PUF domain R3-RAG (Homo sapiens, UniProt Q14671 828-1176, C935R;R936A;Q939G). A digest of the protocol:
as §1

The next experiment addresses PUM1 PUF domain R3-QRS (Homo sapiens, UniProt Q14671 828-1176, C935Q;Q939S). An outline of the steps:
as §1

In the next experiment the target is PUM1 PUF domain R5-EFW (Homo sapiens, UniProt Q14671 828-1176, C1007E;R1008F;Q1011W). An outline of the steps:
as §1

For another experiment, the target named is PUM1 PUF domain R5-VYF (Homo sapiens, UniProt Q14671 828-1176, C1007V;R1008Y;Q1011F). An outline of the steps:
as §1

Another experiment concerns the target PUM1 PUF domain R4-GPN (Homo sapiens, UniProt Q14671 828-1176, N971G;H972P;Q975N). An outline of the steps: as §1
In a further experiment the target is PUM1 PUF domain R7-RGW (Homo sapiens, UniProt Q14671 828-1176, S1079R;N1080G;E1083W). A digest of the protocol:
as §1

The next experiment deals with PUM1 PUF domain R2-RRC (Homo sapiens, UniProt Q14671 828-1176, N899R;Y900R;Q903C). An outline of the steps:
as §1

In the next experiment the target is PUM1 PUF domain R3-IFS (Homo sapiens, UniProt Q14671 828-1176, C935I;R936F;Q939S). A digest of the protocol:
as §1

A further experiment has as its target PUM1 PUF domain R5-NIL (Homo sapiens, UniProt Q14671 828-1176, C1007N;R1008I;Q1011L). An outline of the steps:
as §1

Chain of PUM1 PUF domain R1-RGC (Q14671 828-1176 S863R/R864G/Q867C): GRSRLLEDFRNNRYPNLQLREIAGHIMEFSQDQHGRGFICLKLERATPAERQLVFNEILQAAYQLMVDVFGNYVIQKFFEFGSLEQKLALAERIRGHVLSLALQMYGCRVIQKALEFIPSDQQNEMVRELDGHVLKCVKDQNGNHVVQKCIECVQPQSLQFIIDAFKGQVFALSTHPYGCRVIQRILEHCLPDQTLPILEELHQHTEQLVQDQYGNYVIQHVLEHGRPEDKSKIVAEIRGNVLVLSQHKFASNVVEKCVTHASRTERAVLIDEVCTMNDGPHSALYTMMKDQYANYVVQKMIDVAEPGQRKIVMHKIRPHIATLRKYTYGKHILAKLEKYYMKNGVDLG
Chain of PUM1 PUF domain R8-LFG (Q14671 828-1176 N1122L/Y1123F/Q1126G): as the sequence (Q14671 828-1176 S863R/R864G/Q867C) above, with R36S, G37R, C40Q, N295L, Y296F, Q299G counted along it
Chain of PUM1 PUF domain R4-WFG (Q14671 828-1176 N971W/H972F/Q975G): as the sequence (Q14671 828-1176 S863R/R864G/Q867C) above, with R36S, G37R, C40Q, N144W, H145F, Q148G counted along it
Chain of PUM1 PUF domain R3-QRS (Q14671 828-1176 C935Q/Q939S): as the sequence (Q14671 828-1176 S863R/R864G/Q867C) above, with R36S, G37R, C40Q, C108Q, Q112S counted along it
Chain of PUM1 PUF domain R4-GPN (Q14671 828-1176 N971G/H972P/Q975N): as the sequence (Q14671 828-1176 S863R/R864G/Q867C) above, with R36S, G37R, C40Q, N144G, H145P, Q148N counted along it
Chain of PUM1 PUF domain R4-VFP (Q14671 828-1176 N971V/H972F/Q975P): as the sequence (Q14671 828-1176 S863R/R864G/Q867C) above, with R36S, G37R, C40Q, N144V, H145F, Q148P counted along it
Chain of PUM1 PUF domain R5-KQC (Q14671 828-1176 C1007K/R1008Q/Q1011C): as the sequence (Q14671 828-1176 S863R/R864G/Q867C) above, with R36S, G37R, C40Q, C180K, R181Q, Q184C counted along it
Chain of PUM1 PUF domain R2-RRC (Q14671 828-1176 N899R/Y900R/Q903C): as the sequence (Q14671 828-1176 S863R/R864G/Q867C) above, with R36S, G37R, C40Q, N72R, Y73R, Q76C counted along it
Chain of PUM1 PUF domain R5-VYF (Q14671 828-1176 C1007V/R1008Y/Q1011F): as the sequence (Q14671 828-1176 S863R/R864G/Q867C) above, with R36S, G37R, C40Q, C180V, R181Y, Q184F counted along it
Chain of PUM1 PUF domain R3-RAG (Q14671 828-1176 C935R/R936A/Q939G): as the sequence (Q14671 828-1176 S863R/R864G/Q867C) above, with R36S, G37R, C40Q, C108R, R109A, Q112G counted along it

As for “GGCUAGAACUAGUGGAUCCCCCGGCGCCCGGCGGCUCGAGCCCGGGUAAGCGUAAAUAGUCUGCAUGCCGCCGGGCGCCAUGCCUGCAGGUCGACUCUAGAAAACAUG”, the binding signal in the experiment with PUM1 PUF domain R8-RWP was 5 log2 enrichment (interaction score); in the experiment with PUM1 PUF domain R8-PYL it was 3.48 log2 enrichment (interaction score); with PUM1 PUF domain R8-RYN, 6.46 log2 enrichment (interaction score); with PUM1 PUF domain R8-LFG, 2.38 log2 enrichment (interaction score).

As to “GGCUAGAACUAGUGGAUCCCCCGGCGCCCGGCGGCUCGAGCCCGGGUAAGUGUAUAUAGUCUGCAUGCCGCCGGGCGCCAUGCCUGCAGGUCGACUCUAGAAAACAUG”, the binding signal with PUM1 PUF domain R4-GSQ was 0.64 log2 enrichment (interaction score); with PUM1 PUF domain R4-VFP, 3.78 log2 enrichment (interaction score); with PUM1 PUF domain R4-WFG, 2.4 log2 enrichment (interaction score).

Consider “GGCUAGAACUAGUGGAUCCCCCGGCGCCCGGCGGCUCGAGCCCGGGUAAGUGUCAAUAGUCUGCAUGCCGCCGGGCGCCAUGCCUGCAGGUCGACUCUAGAAAACAUG”, for which the results for the binding signal with PUM1 PUF domain R5-RAV and in the experiment with PUM1 PUF domain R5-KQC were 2.94 log2 enrichment (interaction score) and 3.25 log2 enrichment (interaction score), respectively.

For “GGCUAGAACUAGUGGAUCCCCCGGCGCCCGGCGGCUCGAGCCCGGGUAAGUGUAAAUUGUCUGCAUGCCGCCGGGCGCCAUGCCUGCAGGUCGACUCUAGAAAACAUG”, the binding signal with PUM1 PUF domain R1-RGC was 2.07 log2 enrichment (interaction score).

Consider “GGCUAGAACUAGUGGAUCCCCCGGCGCCCGGCGGCUCGAGCCCGGGUAAGUGUAAUUAGUCUGCAUGCCGCCGGGCGCCAUGCCUGCAGGUCGACUCUAGAAAACAUG”, for which the results for the binding signal with PUM1 PUF domain R3-ART, in the experiment with PUM1 PUF domain R3-RAG and with PUM1 PUF domain R3-QRS were 0.34 log2 enrichment (interaction score), 3.75 log2 enrichment (interaction score) and 2.68 log2 enrichment (interaction score), respectively.

As to “GGCUAGAACUAGUGGAUCCCCCGGCGCCCGGCGGCUCGAGCCCGGGUAAGUGUAAAUCGUCUGCAUGCCGCCGGGCGCCAUGCCUGCAGGUCGACUCUAGAAAACAUG”, the binding signal with PUM1 PUF domain R1-RGC is 3.36 log2 enrichment (interaction score).

Turning to “GGCUAGAACUAGUGGAUCCCCCGGCGCCCGGCGGCUCGAGCCCGGGUAAGUGUAAAUAGUCUGCAUGCCGCCGGGCGCCAUGCCUGCAGGUCGACUCUAGAAAACAUG”, the binding signal with PUM1 PUF domain R8-RWP is 3.02 log2 enrichment (interaction score); with PUM1 PUF domain R3-ART it was 3.43 log2 enrichment (interaction score); in the experiment with PUM1 PUF domain R5-EFW, 4.47 log2 enrichment (interaction score); in the experiment with PUM1 PUF domain R8-PYL it was 2.9 log2 enrichment (interaction score); with PUM1 PUF domain R8-RYN it was 5.13 log2 enrichment (interaction score); with PUM1 PUF domain R8-LFG, 1.28 log2 enrichment (interaction score). For the same sequence, the binding signal is 2.44 log2 enrichment (interaction score) with PUM1 PUF domain R5-VYF, 3.62 log2 enrichment (interaction score) in the experiment with PUM1 PUF domain R4-GPN and 1.81 log2 enrichment (interaction score) with PUM1 PUF domain R4-WFG.

As for “GGCUAGAACUAGUGGAUCCCCCGGCGCCCGGCGGCUCGAGCCCGGGUAAGUUUAAAUAGUCUGCAUGCCGCCGGGCGCCAUGCCUGCAGGUCGACUCUAGAAAACAUG”, the binding signal in the experiment with PUM1 PUF domain R7-RGW is 3.68 log2 enrichment (interaction score).

“GGCUAGAACUAGUGGAUCCCCCGGCGCCCGGCGGCUCGAGCCCGGGUAAGUGUACAUAGUCUGCAUGCCGCCGGGCGCCAUGCCUGCAGGUCGACUCUAGAAAACAUG”: in the experiment with PUM1 PUF domain R4-GSQ, the binding signal is 3.24 log2 enrichment (interaction score).

Consider “GGCUAGAACUAGUGGAUCCCCCGGCGCCCGGCGGCUCGAGCCCGGGUAAGUGUAAAGAGUCUGCAUGCCGCCGGGCGCCAUGCCUGCAGGUCGACUCUAGAAAACAUG”, for which the binding signal with PUM1 PUF domain R2-RRC is 2.42 log2 enrichment (interaction score).

Consider “GGCUAGAACUAGUGGAUCCCCCGGCGCCCGGCGGCUCGAGCCCGGGUAAGUGUAAGUAGUCUGCAUGCCGCCGGGCGCCAUGCCUGCAGGUCGACUCUAGAAAACAUG”, for which the binding signal with PUM1 PUF domain R3-IFS is 5.56 log2 enrichment (interaction score); with PUM1 PUF domain R3-QRS, 2.75 log2 enrichment (interaction score).

Take “GGCUAGAACUAGUGGAUCCCCCGGCGCCCGGCGGCUCGAGCCCGGGUAAGUGUGAAUAGUCUGCAUGCCGCCGGGCGCCAUGCCUGCAGGUCGACUCUAGAAAACAUG”: the binding signal with PUM1 PUF domain R5-EFW is 4.12 log2 enrichment (interaction score).

As for “GGCUAGAACUAGUGGAUCCCCCGGCGCCCGGCGGCUCGAGCCCGGGUAAGUGUUAAUAGUCUGCAUGCCGCCGGGCGCCAUGCCUGCAGGUCGACUCUAGAAAACAUG”, the binding signal with PUM1 PUF domain R5-NIL was 3.18 log2 enrichment (interaction score).

As for “GGCUAGAACUAGUGGAUCCCCCGGCGCCCGGCGGCUCGAGCCCGGGUAAGUGUAAAUGGUCUGCAUGCCGCCGGGCGCCAUGCCUGCAGGUCGACUCUAGAAAACAUG”, in the experiment with PUM1 PUF domain R1-RGC, the binding signal is 1.27 log2 enrichment (interaction score).
